According to PubChem BioAssay AID1159580 (chemical genetic matrix, 2015):
“And” between values parts separate entries of the source, which are not always exact repeats. Equal entries are not always repeated. The whole screen tested about 5,500 compounds, of which about 2,000 (36%) were called active. Inconclusive results (about 18%) are left out. Rule as the data show it: active = normalized growth mostly below about 0.91 (no sharp cut-off); inconclusive = no clear call, values can overlap the other calls; inactive = mostly above about 0.92. The list shows a part of the results.

Assay: chemical genetic growth profiling, strain panel (AID 1159580);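 also: tested at 20 µM; growth read once vehicle control cultures reached saturation at 30 °C; 1 = growth at the plate median or of vehicle wells; lower values mean less growth of the strain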
Settings: S. cerevisiae deletion strains, growth OD

Measured: normalized growth

OCCN(CCO)c1nc(N2CCCCC2)c2nc(N(CCO)CCO)nc(N3CCCCC3)c2n1
active: locus YKR091W, strain srl3, hits give low values 0.551 | locus YOR083W, strain WHI5, hits give low values 0.233
inactive: locus YJR066W, strain TOR1, hits give low values 0.982 | locus YJR075W, strain HOC1, hits give low values 0.997 | locus YKL009W, strain mrt4, hits give low values 0.998 | locus YKL068W, hits give low values 1 | locus YKL085W, strain MDH1 (second series), hits give low values 1.01 | locus YKL085W, strain MDH1, hits give low values 1.01 | locus YKL160W, strain elf1, hits give low values 1.04 | locus YKL190W, strain CNB1, hits give low values 1.01 | locus YKR001C, strain vps1, hits give low values 1.02 | locus YKR026C, strain gcn3, hits give low values 0.991 | locus YLL001W, strain dnm1, hits give low values 1 | locus YLL026W, hits give low values 0.99 | locus YLL041C, strain sdh2, hits give low values 0.969 | locus YLR027C, strain aat2, hits give low values 0.986 | locus YLR039C, strain RIC1, hits give low values 1.06 | locus YLR058C, strain SHM2, hits give low values 1.01 | locus YLR102C, strain apc9, hits give low values 0.987 | locus YLR113W, strain HOG1, hits give low values 0.999 | locus YLR221C, strain rsa3, hits give low values 1.02 | locus YLR258W, strain gsy2, hits give low values 0.997 | locus YLR262C, strain YPT6 (second series), hits give low values 1.02 | locus YLR262C, strain YPT6, hits give low values 0.994 | locus YLR268W, strain sec22, hits give low values 1.01 | locus YLR320W, strain mms22, hits give low values 1.04 | locus YLR330W, strain CHS5, hits give low values 1.01 | locus YLR342W, strain FKS1 (second series), hits give low values 1.02 | locus YLR342W, strain FKS1, hits give low values 0.99 | locus YLR357W, strain rsc2, hits give low values 0.985 | locus YLR370C, strain arc18, hits give low values 0.999 | locus YLR371W, strain rom2, hits give low values 0.996 | locus YLR384C, strain iki3, hits give low values 0.994 | locus YLR418C, strain cdc73, hits give low values 0.976 | locus YML016C, strain PPZ1, hits give low values 1.01 | locus YML032C, strain rad52, hits give low values 0.988 | locus YML120C, strain ndi1, hits give low values 1.02 | locus YML124C, strain tub3, hits give low values 0.995 | locus YMR058W, strain fet3, hits give low values 0.968 | locus YMR078C, strain ctf18, hits give low values 0.994 | locus YMR125W, strain sto1, hits give low values 0.992 | locus YMR129W, hits give low values 0.983 | locus YMR205C, strain PFK2, hits give low values 1.01 | locus YMR223W, strain ubp8, hits give low values 0.997 | locus YMR231W, strain pep5, hits give low values 0.989 | locus YMR307W, strain GAS1, hits give low values 1.02 and 0.989 | locus YNL067W, strain RPL9B, hits give low values 1 | locus YNL071W, strain lat1, hits give low values 0.98 | locus YNL128W, strain TEP1, hits give low values 0.995 | locus YNL153C, strain GIM3, hits give low values 0.968 | locus YNL175C, strain NOP13, hits give low values 0.993 | locus YNL183C, strain NPR1, hits give low values 0.956 | locus YNL197C, strain WHI3, hits give low values 0.988 | locus YNL209W, strain ssb2, hits give low values 0.993 | locus YNL224C, strain SQS1, hits give low values 0.999 | locus YNL233W, strain BNI4, hits give low values 0.982 | locus YNL248C, strain rpa49, hits give low values 0.973 | locus YNL250W, strain rad50, hits give low values 1.01 | locus YNL271C, strain bni1, hits give low values 0.998 | locus YNL298W, strain CLA4, hits give low values 0.991 | locus YNL307C, strain MCK1, hits give low values 0.997 | locus YNL322C, strain KRE1 (second series), hits give low values 0.988 | locus YNL322C, strain KRE1, hits give low values 1.02 | locus YNR049C, strain mso1, hits give low values 0.984 | locus YNR052C, strain pop2, hits give low values 1 | locus YOL012C, strain htz1 2.13 | locus YOL147C, strain pex11, hits give low values 1 | locus YOR001W, strain rrp6, hits give low values 0.928 | locus YOR061W, strain CKA2, hits give low values 1.02 | locus YOR069W, strain VPS5, hits give low values 1.01 | locus YOR070C, strain gyp1, hits give low values 0.996 | locus YOR080W, strain dia2, hits give low values 0.986 | locus YOR083W, strain WHI5 (second series), hits give low values 0.981 | locus YOR106W, strain vam3, hits give low values 1.01 | locus YOR136W, strain idh2, hits give low values 1 | locus YOR144C, strain elg1, hits give low values 0.999 | locus YOR184W, strain ser1, hits give low values 0.997 | locus YOR231W, strain MKK1, hits give low values 1.02 | locus YOR265W, strain rbl2, hits give low values 0.997 | locus YOR270C, strain vph1, hits give low values 0.948 | locus YOR290C, strain snf2, hits give low values 0.931 | locus YOR316C, strain cot1, hits give low values 0.999 | locus YPL051W, strain arl3, hits give low values 1.05 | locus YPL055C, strain LGE1, hits give low values 0.996 and 1.03 | locus YPL078C, strain atp4, hits give low values 1 | locus YPL106C, strain sse1, hits give low values 1.01 | locus YPL240C, strain hsp82, hits give low values 0.99 | locus YPL241C, strain CIN2, hits give low values 1 | locus YPL256C, strain CLN2, hits give low values 1 | locus YPR119W, strain clb2, hits give low values 0.994 | locus YPR141C, strain kar3, hits give low values 0.995 | locus YPR163C, strain tif3, hits give low values 1 | locus YPR167C, strain met16, hits give low values 0.996 | strain wtn01, hits give low values 0.994
